Bioassay records: PubChem BioAssay, National Center for Advancing Translational Sciences (NCATS)
Pf growth 96h: Primary qHTS for delayed death inhibitors of the malarial parasite plastid, 96 hour incubation; P. falciparum luciferase reporter growth, 96 h; Potency, µM (doses to about 28.7 µM), for the others: top-dose activity change, negative = inhibition, hits mostly inhibitors; 320,000 tested, 6.9% active; AID 504834, 2011; further: potency means the concentration at half of the fitted maximal effect; on the % scale 0 is the no-effect control and ±100 the full control effect
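Two-generation exposure (96 h) targets delayed-death phenotype. Reporter parasites carrying integrated firefly luciferase, in red cells at 2% hematocrit and 0.05% parasitemia final, kept at 37 C, 5% CO2; luminescence loss indicates inhibition.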
Cycloheximide cs: Cycloheximide Counterscreen for Small Molecule Inhibitors of Shiga Toxin; max response, %; 300,000 tested, 12% active; cell reporter, cycloheximide protein synthesis inhibition counterscreen; in the data active means max response mostly above about 13%, no sharp cut-off; inactive means mostly below about 14%; further: read at 38.3 µM for the half of the compounds with a filed dose; 0% is about no effect
FBPA Giardia inh: qHTS Assay for Inhibitors of Fructose-1,6-bisphosphate Aldolase from Giardia Lamblia | A8B2U2 | purified Giardia FBPA | Potency, µM (top dose mostly 59.6 µM), without a hit: at the highest dose activity, negative = inhibition, most hits filed as inhibitors | 290,000 tested, 0.71% active | AID 2451, 2010; further: potency means the concentration at half of the fitted maximal effect; on the % scale 0 is the no-effect control and ±100 the full control effect; nearly all actives have a fitted effect of over 55% in size
Target sequence (A8B2U2 whole entry, looked up): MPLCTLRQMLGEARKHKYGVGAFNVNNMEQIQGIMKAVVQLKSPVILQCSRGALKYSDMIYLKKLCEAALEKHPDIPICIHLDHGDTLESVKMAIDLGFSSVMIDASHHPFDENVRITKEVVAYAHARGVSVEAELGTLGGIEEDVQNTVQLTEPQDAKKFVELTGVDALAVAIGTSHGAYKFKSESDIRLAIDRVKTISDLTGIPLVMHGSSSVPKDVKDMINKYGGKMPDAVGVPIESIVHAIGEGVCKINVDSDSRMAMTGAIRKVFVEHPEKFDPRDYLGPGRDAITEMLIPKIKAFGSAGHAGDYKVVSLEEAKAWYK
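40 nM FBPA preincubated 10 min at RT with compound (up to 57.5 uM final), then substrate plus GAPDH/TPI/NAD/arsenate coupling and diaphorase/resazurin added. Fluorescence read after 20 min at RT, 525/598 nm.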
Shiga toxin inh: A qHTS for Small Molecule Inhibitors of Shiga Toxin. Vero cells, Shiga toxin protein synthesis inhibition reporter. inhibition, % at 38.7 µM. 290,000 tested, 9.2% active. AID 2315, 2010; in the data active means inhibition mostly above about 28%, no sharp cut-off; inactive means mostly below about 43%; further: 0% is about no effect
Pf growth 48h: Primary qHTS for delayed death inhibitors of the malarial parasite plastid, 48 hour incubation | AID 504832, 2011 | Potency, µM (series often up to 28.7 µM), for the others: top-dose activity change, negative = inhibition, most hits filed as inhibitors | P. falciparum luciferase growth in erythrocytes, 48 h | 310,000 tested, 5.9% active; further: potency means the concentration at half of the fitted maximal effect; on the % scale 0 is the no-effect control and ±100 the full control effect
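Compounds are pin-transferred into medium, infected erythrocytes (2% hematocrit, 0.1% parasitemia final) are added, and plates sit one parasite generation at 37 C in 5% CO2. Detection reagent is then added and luminescence measured.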
NS1 inh: qHTS Assay for Inhibitors of Influenza NS1 Protein Function; Potency, µM (highest dose often 46.1 µM), for inactives: at the top dose activity, positive = more growth; 270,000 tested, 0.4% active; AID 2326, 2010; calls by dose curve; further: potency means the concentration at half of the fitted maximal effect; actives are rising curves; nearly all actives have a fitted effect of over 50% in size
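Recovery from NS1-induced slow growth read by OD600 in budding yeast switched to galactose assay medium (pH 6.0, -URA) at 1:100 dilution. Compound 23 nl per well; the matching strain lacking NS1 serves as control.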
* marks the source's active call; other numbers are inactive results; i = inactive; ? = inconclusive; . = not tested or not shown; [ ] = dose if it differs, or a comment. A selection: hits, their analogues and other compounds. The true share with any hit is near 21%. Unless noted, the call rests on the fitted dose curve; in most records, active means well fitted curve in the direction sought with a large enough effect; inconclusive means small, poorly fitted or top-dose-only effect, or another doubt; inactive means no such curve, though single readings can be large; an effect the other way counts as inactive or inconclusive.

SMILES	Pf growth 96h	Cycloheximide cs	FBPA Giardia inh	Shiga toxin inh	Pf growth 48h	NS1 inh
O=C(COc1ccccc1)Nc1ccccc1F	-21%	33*	1%	.	46%	-16%
O=C(C1Cc2ccccc2CN1S(=O)(=O)c1cccs1)N1CCCCC1 (stereo not drawn)	.	9.5*	-4%	-3	-8%	-2%
O=C(Nc1nnc(-c2ccco2)o1)c1ccc([N+](=O)[O-])s1	12µM*	-2	?	31	-23%	3%
CCOC(=O)Cc1csc(NC(=O)CN2CCN(c3ccccc3)CC2)n1	7%	-1	?	.	5%	10%
Cn1ccc(C(=O)Nc2ccc(Br)cc2Br)n1	427%	104*	0%	167*	i	4%
O=C(O)c1ccc(C(=O)c2ccccc2)c(C(=O)O)c1	.	.	.	.	.	6%
CC(=O)Cc1cc2cc([N+](=O)[O-])ccc2oc1=O	72%	6	-4%	-10	29%	1%
COc1ccc(-c2c(C)oc3c(CN4CCCCC4C)c(O)ccc3c2=O)cc1 (stereo not drawn)	?	-5	15%	4	?	-3%
Cc1nn(C(C)C(=O)NCc2ccco2)c(=O)c2nn(-c3ccccc3)c(C)c12 (stereo not drawn)	?	21	8%	-6	-11%	-18%
CC(C)Cn1c(C(C)C)nc([N+](=O)[O-])c1Sc1ccc(Cl)cn1	9.3µM*	-3	-4%	-4	9.3µM*	-8%
O=C(COC(=O)c1c[nH]c2ccccc12)Nc1ccc(F)cc1	-8%	.	.	.	6%	.
O=C(c1cccs1)N1CCC(Cc2ccccc2)CC1	-23%	-4	5%	15	8.3µM*	-17%
COc1cccc(OC)c1OCCCCN1CCCCC1	13µM*	-4	-30%	-6	?	6%
COc1ccc2c(c1)nc(SCC(=O)C(C)(C)C)n2C	149%	10	-16%	8	32%	-8%
CCCc1c(C)c2cc(C)ccc2[nH]c1=O	9.3µM*	-2	-4%	4	15%	-94%
Cc1ncc([N+](=O)[O-])n1CCOC(=O)NC(NCc1ccccc1)C(Cl)(Cl)Cl (stereo not drawn)	0.33µM*	-2	2%	-16	8.3µM*	9%
Cc1cccnc1CCNC(=O)CC1C(=O)NCCN1CC1CCCCC1 (stereo not drawn)	-18%	-3	-11%	4	9%	7%
O=C(Nc1cccc(-c2cn3cccnc3n2)c1)c1ccco1	?	24*	0%	29	-15%	-10%
O=C(CS(=O)(=O)c1ccccc1)Nc1ccc(Br)cn1	28%	19*	-2%	26*	30%	-17%
Cc1cc(NC(=O)CSc2nc3ccccc3s2)no1	.	1	0%	7	6%	-11%
Cc1ccc(C(=O)Nc2ccc(N3CCN(C)CC3)cc2)c(Cl)c1	10µM*	42*	-7%	62*	110%	8%
COc1ccc(Cc2nc3ccc(C(=O)NCC4COCCO4)cc3o2)cc1OC (stereo not drawn)	15%	34*	1%	10	2%	-10%
CCC(NC(=O)c1[nH]c(C)c(C(C)=O)c1C)c1ccc(Br)cc1 (stereo not drawn)	?	-2	2%	10	9.3µM*	-22%
Cn1c(C(=O)NCCCN2CCCCCC2)cc2c(=O)n(C)c3ccccc3c21	?	-3	-6%	20	3.3µM*	3%
O=C(CCC1CCCN(C(=O)C2(c3ccccc3)CC2)C1)N1CCN(c2ccccn2)CC1 (stereo not drawn)	?	20*	-3%	42	27%	1%
SMILES	Pf growth 96h	Cycloheximide cs	FBPA Giardia inh	Shiga toxin inh	Pf growth 48h	NS1 inh
N#Cc1ccc(-c2nc3cc(Cl)ccc3c(=O)n2O)cc1	-11%	-3	13%	-1	?	-77%
COc1ccc(Br)cc1CNc1ccc(O)cc1	.	-1	16µM*	-7	?	4%
O=C(NCCc1ccccc1)C1CCC(=O)N(Cc2cccc(C(F)(F)F)c2)C1 (stereo not drawn)	-18%	20	.	-3	2%	11%
COc1ccc(NS(=O)(=O)c2ccc(OCC(=O)N3CCOCC3)cc2)cc1Cl	20%	-3	.	-17	-11%	-1%
CN(C(=O)/C=C/c1cnc2ccccc2c1)C1CCCCC1	242%	26*	-10%	70*	40%	.
CCCCn1c(CCC)nc([N+](=O)[O-])c1Sc1ccc(Cl)cn1	15µM*	1	-25%	18	10µM*	-14%
Cc1ccc(-n2nc3c(c2NC(=O)CC(C)C)CS(=O)(=O)C3)c(C)c1	6%	-2	10%	-6	-5%	1%
Cn1nccc1C(=O)N1CCC(Cc2ccccc2)CC1	?	2	.	1	68%	-6%
COC(=O)N1CCC2(CC1)CN(c1ccccn1)C2	.	.	-1%	.	.	.
CCOCC(=O)Nc1ccc(Br)c(C)c1	6%	32*	-2%	76*	37%	2%
C=CCOC(=O)C1=C(C)OC(N)=C(C#N)C1c1ccc2c(c1)OCO2 (stereo not drawn)	10µM*	9	-16%	-4	-27%	19%
O=C1/C(=N\S(=O)(=O)c2cccs2)C([n+]2ccccc2)=C([O-])c2ccccc21	?	-5	?	-4	?	3%
COc1cc(OC)cc(C(=O)NNC(=O)c2cc3c(s2)CCCC3)c1	9%	-1	4%	1	60%	1%
CCOC(=O)c1cccc(NC(=O)c2cnc3ccccc3n2)c1	44%	35*	-11%	57	?	-41%
Cc1ccc2sc(N3CCN(C(=O)c4ccc([N+](=O)[O-])o4)CC3)nc2c1C	0.74µM*	.	.	.	0.37µM*	.
COc1ccc(Cl)cc1C(=O)Nc1nc(C)cc(C)n1	?	7	-4%	.	?	0%
COc1ccc(/C=C2\SC(=O)N(CC(=O)NC3CCS(=O)(=O)C3)C2=O)cc1 (stereo not drawn)	110%	-5	-3%	-6	48%	7%
COc1ccc(-c2cn3cccnc3n2)cc1NC(=O)c1ccc(Br)o1	10µM*	12	-16%	5	-9%	-46%
Cc1oc(-c2cccc(F)c2)nc1CN1CCCCC1CCn1cccn1 (stereo not drawn)	0%	-2	1%	10	13µM*	12%
COc1ccc(CNc2ncnc3ccc(-c4ccc5c(c4)OCO5)cc23)c(OC)c1	.	.	-9%	.	.	.
Cc1ccc(-n2c(C)c(C)c3c(NCCCO)ncnc32)cc1	89%	45*	-13%	120*	95%	-3%
COc1ccc(C(=O)OCC(=O)N(C)C2CCS(=O)(=O)C2)cc1S(=O)(=O)N(C)Cc1ccccc1 (stereo not drawn)	?	.	.	.	-9%	.
CCOC(=O)c1sc(NC(=O)CCCn2nc([N+](=O)[O-])c(Cl)c2C)c(C(=O)OCC)c1C	1.3µM*	-1	2%	-1	2%	2%
c1ccc2c(N3CCNCC3)nsc2c1	-23%	16*	-2%	8	13µM*	0%
FC(F)(F)c1cc(Nc2ccccc2)nc(-c2ccccn2)n1	?	2	17%	-7	2.9µM*	-6%
